“And” between values parts separate entries of the source, which are not always exact repeats. Identical values can stand only once. Out of some 360,000 compounds screened, about 11,000 (3.1%) were called active. Rule as the data show it: active = activity change below about -30%; inactive = the rest. This excerpt belongs to a sample that is enriched for actives. Some structures have more than one record in an assay (separate samples or runs), and their calls can disagree.
% is scaled to controls: 0 for no effect and ±100 for the full control effect.

D(1A) dopamine receptor (Homo sapiens), sequence (P21728 whole entry, looked up): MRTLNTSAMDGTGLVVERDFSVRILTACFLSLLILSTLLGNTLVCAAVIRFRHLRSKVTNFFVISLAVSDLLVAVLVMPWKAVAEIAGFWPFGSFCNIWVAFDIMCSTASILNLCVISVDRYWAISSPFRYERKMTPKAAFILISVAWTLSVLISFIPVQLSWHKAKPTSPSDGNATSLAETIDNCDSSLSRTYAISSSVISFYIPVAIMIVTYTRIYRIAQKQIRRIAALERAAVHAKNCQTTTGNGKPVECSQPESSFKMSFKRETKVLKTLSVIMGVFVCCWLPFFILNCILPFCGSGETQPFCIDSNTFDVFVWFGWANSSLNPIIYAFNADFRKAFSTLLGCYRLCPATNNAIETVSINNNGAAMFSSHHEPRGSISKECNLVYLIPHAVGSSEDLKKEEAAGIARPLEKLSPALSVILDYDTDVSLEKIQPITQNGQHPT

The target of this assay is D(1A) dopamine receptor (Homo sapiens) (UniProt P21728). The experiment in a line: Antagonist of Human D 1 Dopamine Receptor: qHTS. The conditions noted are these: HEK293 TREx D1 cells, calcium flux, dopamine EC80; at 10 µM; stronger effect = lower value. The gist of the method:
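Kinetic fluorescence of a calcium dye serves as the read-out. D1-expressing Hek293 Trex cells, induced overnight at 30 C, are exposed to compound for 180 s before an EC80 dopamine addition, then read 180 s further.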
Background: qHTS replaces the single test concentration by a dilution series.
As for `CCCc1cc(C(=O)Nc2ccc(Cl)cn2)cs1`, the activity change, negative = inhibition was 11% (inactive). To `COc1ccc(-c2noc(CSc3nc(C)cc(=O)[nH]3)n2)cc1OC` belongs 12.5% (inactive); to `CCc1ccc(CNC(=O)c2cc3c(=O)n(CC)c4ccccc4c3s2)cc1`, 11% (inactive); to `Cc1ccc(OCCSc2nc(-c3cccs3)nc3cc(=O)[nH]n23)cc1Cl`, -20.2% (inactive). To `CC(=O)O[C@H]1CC[C@@]2(C)[C@@H](CC[C@@H]3[C@@H]2CC[C@]2(C)[C@@H](C(C)(C)O)C[C@@H]32)C1` belongs -15.9% (inactive); to `CC1CCN(C(=O)C2CCN(S(=O)(=O)N3CCC4(CC3)OCCO4)CC2)CC1`, -37.8% (active); to `O=[N+]([O-])c1ccccc1Nc1ccc(O)cc1`, 5.4% (inactive). Take `CCN(Cc1ccccc1)Cc1c(O)ccc2c(=O)c(-c3ccc(Cl)cc3Cl)coc12`: the activity change, negative = inhibition was -1.12% (inactive). For the molecule `CC(=O)NCCn1c(SCC(=O)Nc2ccc(C)cc2)nc2ccccc2c1=O`, the activity change, negative = inhibition is 1.17% (inactive) and -18.8% (inactive).

Consider `Cc1cccc(-c2nnc(SCC(=O)N3CCCc4ccccc43)o2)c1`, for which the activity change, negative = inhibition is -12.2% (inactive). As for `COc1ccc2c(c1)c(=O)c(S(=O)(=O)c1ccc(F)cc1)cn2CC(=O)Nc1ccc(C)cc1C`, the figure is -20% (inactive); as for `COc1ccc(-n2c(=O)c3c(c4cc(OC)ccc4n3C)n(Cc3cccc(C)c3)c2=O)cc1`, 4.47% (inactive). On to `Cc1ccc(C)c(N2CCN(C(=O)Cc3c(C(=O)O)c(C)cn3C)CC2)c1`, for which the activity change, negative = inhibition was 3.31% (inactive). As for `COC(=O)CC1=NN(c2nc(C)cc(C)n2)C(=O)C1`, the figure is 3.03% (inactive). As for `CCS(=O)(=O)N1CCC(n2c(C)nc3cccnc32)CC1`, the figure is 12.3% (inactive); as for `O=C(CN1CCCCC1)Nc1ccccc1C(=O)NC1CC1`, 6.93% (inactive). As for `O=C(NCCc1ccccc1)c1ccc2c(c1)N(Cc1ccccc1)C(=O)c1ccccc1S2(=O)=O`, the figure is -40.3% (active); as for `CCOc1ccccc1C1CC(c2ccc(Cl)cc2)Nc2nc(N)nn21` (stereo not drawn), 13.6% (inactive).

Consider `COc1ccc(CCNC(=O)c2ccc3c(c2)sc2nc(-c4ccc(C)cc4)cn23)cc1OC`, for which the activity change, negative = inhibition is -5.29% (inactive). As for `Cc1c(C(=O)N2CCCC2)oc2c1-c1nn(CC(=O)NCc3ccc(OC(C)C)cc3)cc1CC2`, the figure is -7.55% (inactive); as for `CCOc1ccc(C(=O)NC(=S)Nc2ccc(NC(=O)C(C)C)cc2)cc1[N+](=O)[O-]`, -38.8% (active); as for `O=C(c1cc(-c2ccc(Cl)cc2)on1)N1CCN(c2ccccc2)CC1`, 8.05% (inactive).

In the case of `COc1ccc(Cn2c(C(=O)O)c(CNCCc3cccs3)c3ccc(OC)cc32)cc1`, the activity change, negative = inhibition was 9.72% (inactive). To `COc1ccc(NC(=O)CCN2CCN(CCO)CC2)cc1` belongs -14% (inactive); to `Cc1ccc(C(=O)OCC(=O)NCc2cc(C)c(O)c(C)c2)cc1S(=O)(=O)N1CCCCC1`, -93.9% (active). As for `Cc1ccccc1-c1nc2cc(NC(=O)c3cccc(OCCC(C)C)c3)ccc2o1`, the figure is 0.754% (inactive); as for `CCOC(=O)N1CCc2c(sc3c2c(=O)n(-c2ccc(CC)cc2)c(=O)n3C)C1`, 5.44% (inactive).

Regarding `COc1ccc(-c2nn3c(-c4ccc(OC)cc4)nnc3c3ccccc23)cc1`, the activity change, negative = inhibition is -13.1% (inactive). As for `O=C1C=C(c2ccc(Cl)cc2)C(=O)N1Nc1ccccc1`, the figure is -47.7% (active); as for `CCN(CC)CCNC(=O)CN1N=C(c2ccc(OC)cc2)CCC1=O`, 7.52% (inactive); as for `COC(=O)c1sccc1S(=O)(=O)N(CC(=O)Nc1ccc(C)c(F)c1)c1ccc(C)c(C)c1`, -13.6% (inactive).

On to `CCC(C(=O)OCC(=O)Nc1ccc(C(=O)Nc2ccc(OC)cc2)cc1)c1ccccc1` (stereo not drawn), for which the activity change, negative = inhibition is -57.6% (active). As for `Cc1cc2ccccc2n1CCNC(=O)c1ccc(F)cc1`, the figure is -21.6% (inactive); as for `Cc1nc(SCC(=O)N2CCN(c3ccccc3)CC2)[nH]c(=O)c1C`, -2.36% (inactive); as for `COc1ccc(Cl)cc1-n1c(CCC(=O)O)ccc1-c1ccc(C)cc1`, -15.3% (inactive). To `CNC(=O)c1[nH]cnc1C(=O)N[C@@H](CC(C)C)C(=O)OC(C)(C)C` belongs -1.57% (inactive); to `CCOC(=O)c1cc(-c2ccccc2)n(CCC(=O)Nc2ccccc2CC)c1C`, -5.19% (inactive). To `O=C(c1cc(-c2ccc(F)cc2)on1)N1CCN(c2ccc(F)cc2)CC1` belongs 6.41% (inactive) and -30% (active); to `Cc1cccc(NS(=O)(=O)c2ccc(-c3cnc(C4CC4)o3)cc2)c1`, -44.9% (active). On to `Cc1c(C)n(Cc2ccc(Cl)cc2)c2ccc(C(=O)N3CCN(c4ccccc4F)CC3)cc12`, for which the activity change, negative = inhibition was -18.2% (inactive). To `CN(C)CCCN1C(=O)CSC1c1ccc([N+](=O)[O-])cc1` (stereo not drawn) belongs 26.5% (inactive); to `N=c1n(CCc2ccccc2)c2ccccc2n1Cc1ccccc1F`, -72.5% (active); to `COc1cc(CNCCSc2nnnn2C)ccc1OCc1ccc(Cl)cc1Cl`, 0.753% (inactive). To `Cc1ccc(S(=O)(=O)N(CC(=O)Nc2ccc(Cl)cc2Cl)c2ccccc2C)cc1` belongs -14.7% (inactive); to `CCC(=O)N1CCc2cc(Br)cc(S(=O)(=O)Nc3ccc(C)cc3C)c21`, 2.58% (inactive); to `CC(CCCc1ccccc1)NC(=O)c1nn(-c2ccc(Cl)cc2)nc1CO` (stereo not drawn), 3.03% (inactive). As for `O=C(c1ccc(F)c(S(=O)(=O)N2CCOCC2)c1)N(CCc1ccccc1)Cc1ccccc1`, the figure is -39.2% (active).

`CN(C)c1cc(-c2ccc(F)cc2)oc(=O)c1Cl`: the activity change, negative = inhibition was -37.9% (active).

Turning to `COc1ccc(N2C(=O)CS(=O)(=O)C23C(=O)N(Cc2ccc(C)cc2)c2ccccc23)cc1Cl` (stereo not drawn), the activity change, negative = inhibition was -16% (inactive). Take `Cn1nnnc1SCC(=O)Nc1ccccc1C(=O)NC1CC1`: the activity change, negative = inhibition was -31.5% (active). As for `Cn1c(=O)n(Cc2c(F)cccc2Cl)c(=O)c2c1nc1n2CCN1c1ccc(F)cc1`, the figure is -4.11% (inactive).

For `Cc1ccc(CC2C(=O)N(c3ccc(F)cc3)C(=O)C2C)cc1` (stereo not drawn), the activity change, negative = inhibition was -14.1% (inactive). As for `CCc1ccc(S(=O)(=O)Nc2cc3c(C(=O)OCc4ccccc4)c(C)oc3c3ccccc23)cc1`, the figure is 7.58% (inactive); as for `Cc1ccc(Cn2c(=O)n(-c3ccc(C)cc3)c(=O)c3c2c2cc(C)ccc2n3C)cc1`, -3.86% (inactive). As for `CCOC(=O)c1c(NC(=O)COc2cc(C)ccc2C(C)C)sc(C)c1C`, the figure is 8.46% (inactive); as for `O=C(NCCNc1ccc([N+](=O)[O-])cc1)c1cccc2c(Br)cccc12`, -63.4% (active).

As for `Cc1ccc(-c2nc(CS(=O)(=O)CC(=O)NCc3ccccc3Cl)c(C)o2)cc1`, the activity change, negative = inhibition was 3.92% (inactive). With `CC(=O)Nc1ccc(NC(=O)C2CCCN(S(=O)(=O)c3ccc(Cl)cc3)C2)cc1` (stereo not drawn), the activity change, negative = inhibition is -19.3% (inactive). `Oc1cc2c(cc1O)CN(C(=S)NCCc1ccc(Cl)cc1)CCC2`: the activity change, negative = inhibition is -90.5% (active).

Take `COc1ccc2c(c1)c(N1CCCC1=O)c(C(=O)Nc1ccc(OC)c(Cl)c1)n2C`: the activity change, negative = inhibition is 11.9% (inactive). Regarding `CCOc1ccc(N(CC(=O)NCCc2ccc(OC)cc2)S(C)(=O)=O)cc1`, the activity change, negative = inhibition is 6.98% (inactive). To `COCCNC(=O)c1ccc2c(c1)N(Cc1cccc(Cl)c1)C(=O)c1ccccc1S2(=O)=O` belongs 5.66% (inactive); to `Cc1cccc(N2CCN(C(=O)CCS(=O)(=O)c3ccc4c(c3)NC(=O)C(C)S4)CC2)c1C` (stereo not drawn), -41.4% (active). To `O=C(NC1CCN(Cc2ccccc2)CC1)c1ccc(Cn2c(=O)c3ccccc3n(Cc3cccc(F)c3)c2=O)cc1` belongs 2.59% (inactive). `c1cnn(-c2cc(N3CCOCC3)ncn2)c1`: the activity change, negative = inhibition was 3.42% (inactive).

With `Cn1c(=O)c2c(nc(Oc3ccc(C#N)cc3)n2Cc2ccc(Cl)cc2Cl)n(C)c1=O`, the activity change, negative = inhibition is 17.3% (inactive). `COc1cccc(CNC(=O)C2CCN(S(=O)(=O)c3ccc4c(ccn4C)c3)CC2)c1`: the activity change, negative = inhibition was -13.2% (inactive).

In the case of `CCC(=O)N1CCc2cc(S(=O)(=O)NCCC(=O)Nc3cccc(C)c3C)ccc21`, the activity change, negative = inhibition is -2.16% (inactive). `CCc1ccc(S(=O)(=O)n2ccnc2)cc1`: the activity change, negative = inhibition is -16.9% (inactive). For `O=C(CSC1=Nc2ccccc2C2=NC(c3ccccc3)C(=O)N12)NCC1CCCO1` (stereo not drawn), the activity change, negative = inhibition is -47% (active). As to `CCc1ccc(Oc2coc3cc(O)ccc3c2=O)cc1`, the activity change, negative = inhibition is -2.88% (inactive). To `CCc1cc(C(=O)Nc2nnc(C3CC3)s2)sc1C` belongs 5.22% (inactive); to `COC(=O)c1ccc(NC(=O)C(C)N2C(=O)c3ccccc3C2=O)cc1` (stereo not drawn), -2.2% (inactive); to `Cc1ccccc1NC(=O)Cc1nc(COC(=O)c2cccnc2Cl)cs1`, -12% (inactive). To `Cc1ccc(CCNC(=O)Cn2c(-c3cccs3)cc3cc(F)ccc32)cc1` belongs -40.1% (active).

Consider `CCc1ccc(CN(Cc2ccco2)C(=O)c2ccccc2Cl)cc1`, for which the activity change, negative = inhibition is -13.4% (inactive).

In the case of `COc1ccc(/C(N)=N/OC(=O)CCCc2ccccc2)cc1`, the activity change, negative = inhibition is -50.3% (active). To `CN(C)c1ccc(NC(=O)CSc2nc(-c3ccco3)cc(C(F)(F)F)n2)cc1` belongs -4.62% (inactive); to `Cc1ccc(C)c(S(=O)(=O)N2CCN(C(=O)Nc3ccccc3)CC2)c1`, -15% (inactive).

Consider `COc1cccc(C2/C(=C(/O)c3ccc(F)cc3)C(=O)C(=O)N2CCN(C)C)c1` (stereo not drawn), for which the activity change, negative = inhibition was -3.01% (inactive). Take `COc1cc(OC)c(C2C=C(C(=O)O)Nc3ncnn32)cc1OC` (stereo not drawn): the activity change, negative = inhibition was 4.4% (inactive).

Take `Cc1cc(C=O)c(C)n1-c1ccc(NC2CCCCC2)c([N+](=O)[O-])c1`: the activity change, negative = inhibition was -2.05% (inactive). As for `O=C(CCN1CCN(c2ccccc2)CC1)NNC(=S)Nc1ccccc1`, the figure is -7.38% (inactive).

The values are drawn from PubChem BioAssay AID504652 (National Center for Advancing Translational Sciences (NCATS), 2011).
